Experimental data: PubChem BioAssay
Activity calls are given as the source filed them.

Test: resazurin metabolic signal in HepG2 cells – cell-based, resazurin fluorescence, 24 h, PK04 Diversity Set, profiling panel (AID 1172); further: test concentration not given here
Details: HepG2 viability, higher = more signal

For `CCOC(=O)C1=CC[C@@H](c2cc(Cl)ccc2Cl)N(S(=O)(=O)c2ccc(C)cc2)[C@H]1c1ccc(OC)cc1`, which z-score is on record?
Its z-score is 0.292.

With `C=C(CCCC)C(=O)CC[C@@H](OC(=O)c1ccccc1-c1ccccc1C(=O)O)c1cccc(OCCO)c1` as the molecule, how does the z-score read?
The z-score was -0.269.

With `CC(C)(C)OC(=O)CC[C@@]1(C(=O)O)N=C(c2ccc(OCCCO)cc2)O[C@@H]1c1ccccc1CN=[N+]=[N-]` as the molecule, how does the z-score read?
Its z-score is 0.911.

For `O=C1C[C@]2(c3ccc([N+](=O)[O-])cc3)C(=O)N(Cc3ccccc3)c3cc(CO)ccc3[C@H]2N1CC12CC3CC(CC(C3)C1)C2`, which z-score is on record?
Its z-score is -0.566.

Which z-score does the source give for `O=C(CS)NCCCCCCNC(=O)[C@@H]1C[C@@H]2C(=O)N3CCC[C@H]3C(=O)N2[C@@H]1c1cccc(OCCO)c1` here?
Its z-score is -0.306.

For `CN(C)CCCCNC(=O)[C@H]1C[C@H]2C(=O)N[C@@H](CCCCN(C)C)C(=O)N2[C@H]1c1cccc(OCCO)c1`, which z-score is on record?
The z-score was 1.11.

Test: budding yeast growth changes without added modifier – OD600, strain BY4716, 24 h, basal condition, primary screen (AID 1173)
Details: S. cerevisiae BY4716 growth, OD600, 24 h; higher = more signal, called active from +8 up or from −8 down

For `COCC(=C=CC[C@H](O)c1ccc(OCCO)cc1)C[C@H](O)COCc1ccccc1`, which z-score is on record?
Its z-score is -1.49 (inactive).

Which z-score does the source give for `O=C1NC(=O)C2C1C=CC(C(O)c1cc(C(F)(F)F)cc(C(F)(F)F)c1)N2Nc1ccc(Cl)cc1Cl` (stereo unspecified) here?
The z-score was -4.29 (inactive).

For `COC(=O)[C@H](Cc1ccccc1)N1CC(/C=C/C2CC2)=C[C@@H]1[C@@H](O)Cc1ccccc1`, which z-score is on record?
The z-score was -2.65 (inactive).

With `NC(=O)NCC#Cc1ccc2c(c1)[C@]1(C(=O)N2)[C@H](C(=O)Nc2nc3ccccc3s2)[C@H]2C(=O)O[C@H](c3ccccc3)[C@H](c3ccccc3)N2[C@@H]1c1ccc(O)cc1` as the molecule, how does the z-score read?
The z-score was 3.37 (inactive).

With `O=C1O[C@@H](c2ccccc2)[C@@H](c2ccccc2)N2[C@@H](c3ccc(O)cc3)[C@]3(C(=O)Nc4ccc(C#CC5=CCCCC5)cc43)[C@@H](C(=O)N3CCN(c4ncccn4)CC3)[C@H]12` as the molecule, how does the z-score read?
Its z-score is -0.066 (inactive).

Which z-score does the source give for `CC(=O)NCCCC[C@@H]1NC(=O)[C@@H]2C[C@H](C(=O)O)[C@H](c3ccc(O)cc3)N2C1=O` here?
Its z-score is 0.929 (inactive).

With `COc1cc(CO)cc(I)c1O[C@H]1C=C(C(=O)NCCO)C[C@@H](NCc2ccccc2F)[C@@H]1O` as the molecule, how does the z-score read?
Its z-score is -2.31 (inactive).

Which z-score does the source give for `O=C1NCC(=O)N2[C@@H]1C[C@@H](C(=O)O)[C@H]2c1ccc(O)cc1` here?
The z-score was -0.231 (inactive).

With `COC(=O)[C@@]1(Cc2ccc(F)cc2)[C@H]2c3cc(C(=O)N4CCCC4)n(CCF)c3C[C@H]2CN1C(=O)c1ccccc1` as the molecule, how does the z-score read?
The z-score was -0.273 (inactive).

For `C[C@]1(C(=O)O)c2ccccc2C(=O)N(Cc2ccccc2)[C@H]1c1ccc(CO)cc1`, which z-score is on record?
The z-score was 0.451 (inactive).

For `CCOC(=O)C[C@H]1[C@H](OC(=O)c2ccc(-c3ccccc3)cc2)[C@@H](NC(=O)C2CCCCC2)c2cc(OCCCO)ccc2N1C(=O)c1ccccc1`, which z-score is on record?
Its z-score is 1.44 (inactive).

For `O=C1O[C@@H](c2ccccc2)[C@@H](c2ccccc2)N2[C@@H](c3ccccc3OCCO)[C@]3(C(=O)Nc4ccccc43)[C@@H](C(=O)NC[C@H](O)c3ccccc3)[C@H]12`, which z-score is on record?
Its z-score is 0.587 (inactive).

Which z-score does the source give for `C=CC1c2cc(O)c(OC)cc2CCN1Cc1sc2ccccc2c1Cl` (stereo unspecified) here?
Its z-score is -18.3 (active).

Which z-score does the source give for `CC(C)CN1C(=O)[C@@]2(c3ccc([N+](=O)[O-])cc3)CC(=O)N(CC34CC5CC(CC(C5)C3)C4)[C@@H]2c2ccc(CO)cc21` here?
The z-score was -0.22 (inactive).

Which z-score does the source give for `COCCOC(=O)N1C(=O)[C@@]2(c3cc(C#Cc4ccc(OC)cc4)ccc31)[C@H](C(=O)N1CCN(c3ncccn3)CC1)[C@H]1C(=O)O[C@H](c3ccccc3)[C@H](c3ccccc3)N1[C@@H]2c1ccccc1OCCO` here?
The z-score was 2.91 (inactive).

With `CCOC(=O)C[C@H]1[C@H](OC(=O)Cc2ccc3c(c2)OCO3)[C@@H](NC(=O)Cc2ccc(OC)cc2)c2cc(OCCCO)ccc2N1C(=O)c1ccccc1` as the molecule, how does the z-score read?
Its z-score is -0.0578 (inactive).

For `[N-]=[N+]=Nc1ccccc1C[C@]1(C(=O)NCc2ccccc2)N=C(c2ccc(OCCCO)cc2)O[C@H]1c1ccccc1`, which z-score is on record?
The z-score was 1.41 (inactive).

With `COC(=O)Cn1c(C(=O)N2CCCC2)cc2c1C[C@H]1CN(C(=O)c3ccccc3)[C@@](Cc3ccc(F)cc3)(C(=O)OC)[C@@H]21` as the molecule, how does the z-score read?
Its z-score is 0.702 (inactive).

With `COc1ccc(NN2C(C(O)c3ccco3)C=CC3C(=O)N(C4CCCCC4)C(=O)C32)cc1` (stereo unspecified) as the molecule, how does the z-score read?
The z-score was -1.11 (inactive).

Which z-score does the source give for `CCCCN1CC=CC23O[C@@H]4C=CCOC(=O)[C@@H]4[C@H]2C(=O)N(C(C)CO)[C@@H]3C1=O` (stereo partly specified) here?
Its z-score is 0.15 (inactive).

For `COc1ccc(NC(=O)O[C@H]2[C@H](OC(=O)Nc3ccc4c(c3)OCO4)[C@@H](OC(=O)Nc3ccc4c(c3)OCO4)[C@@H](OC)O[C@@H]2CO)cc1`, which z-score is on record?
The z-score was 1.96 (inactive).

For `C=CCN1C(=O)[C@]2(CC=C)N=C(c3ccc(OCCCO)cc3)O[C@@H]2c2ccccc21`, which z-score is on record?
Its z-score is -2.51 (inactive).

Which z-score does the source give for `CC1CC/C=C\[C@H]2OC34C=CCN(C(C)C)C(=O)[C@H]3N(CCCCCO)C(=O)[C@@H]4C2C(=O)O1` (stereo partly specified) here?
The z-score was -0.436 (inactive).

With `COC(=O)[C@@]1(Cc2ccccc2)[C@H]2c3cc(C(=O)N4CCCC4)n(Cc4ccsc4Br)c3C[C@H]2CN1C(=O)c1ccccc1` as the molecule, how does the z-score read?
Its z-score is 0.666 (inactive).

For `NCCCCCNC(=O)[C@@H]1C[C@@H]2C(=O)N[C@@H](CCCCN)C(=O)N2[C@@H]1c1cccc(OCCO)c1`, which z-score is on record?
Its z-score is 0.198 (inactive).

With `CCOC(=O)C1=CC[C@@H](c2ccc([N+](=O)[O-])cc2)N(S(=O)(=O)c2ccc(C)cc2)[C@H]1c1ccccc1` as the molecule, how does the z-score read?
The z-score was 2.52 (inactive).

With `CC(C)c1ccc(NN2C(C(O)c3ccco3)C=CC3C(=O)N(c4ccccc4)C(=O)C32)cc1` (stereo unspecified) as the molecule, how does the z-score read?
Its z-score is -2.51 (inactive).

Which z-score does the source give for `COC1(C)CN(Cc2ccccc2Br)[C@H](/C=C/c2ccccc2)[C@H](Cc2ccccc2)O1` (stereo partly specified) here?
The z-score was -0.138 (inactive).

Which z-score does the source give for `CC=CC(O)C1C=CC2C(=O)N(C)C(=O)C2N1N1CCCCC1` (stereo unspecified) here?
The z-score was 0.383 (inactive).

Which z-score does the source give for `CCOC(=O)C1=CC[C@@H](c2cc(Cl)ccc2Cl)N(S(=O)(=O)c2ccc(C)cc2)[C@H]1c1ccc(OC)cc1` here?
Its z-score is 2.05 (inactive).

For `C=C(CCCC)C(=O)CC[C@@H](OC(=O)c1ccccc1-c1ccccc1C(=O)O)c1cccc(OCCO)c1`, which z-score is on record?
Its z-score is -1.46 (inactive).

For `CC(C)(C)OC(=O)CC[C@@]1(C(=O)O)N=C(c2ccc(OCCCO)cc2)O[C@@H]1c1ccccc1CN=[N+]=[N-]`, which z-score is on record?
Its z-score is -0.496 (inactive).

Which z-score does the source give for `O=C1C[C@]2(c3ccc([N+](=O)[O-])cc3)C(=O)N(Cc3ccccc3)c3cc(CO)ccc3[C@H]2N1CC12CC3CC(CC(C3)C1)C2` here?
Its z-score is -0.0685 (inactive).

Which z-score does the source give for `O=C(CS)NCCCCCCNC(=O)[C@@H]1C[C@@H]2C(=O)N3CCC[C@H]3C(=O)N2[C@@H]1c1cccc(OCCO)c1` here?
Its z-score is -0.21 (inactive).

With `CN(C)CCCCNC(=O)[C@H]1C[C@H]2C(=O)N[C@@H](CCCCN(C)C)C(=O)N2[C@H]1c1cccc(OCCO)c1` as the molecule, how does the z-score read?
Its z-score is 0.427 (inactive).
